Only some compounds are listed: those with a hit (about 4.1% of all), similar ones and a draw of the others.
ABHD5-PLIN5 inh – ABHD5-PLIN5 interaction inhibitors, primary screen, cell lysate, split luciferase complementation, luminescence | Perilipin-5 (Homo sapiens) + 1-acylglycerol-3-phosphate O-acyltransferase ABHD5 (Homo … | Split G. princeps luciferase complementation, 4 h | inhibition, % at 4 µM | hit rate 0.78% among 360,000 | AID 602281, 2012;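 active = inhibition above the mean inhibition across every tested compound plus 3 SD, cut at about 22% in these data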;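 also: 0% = DMSO only wells and the 100% control is not disclosed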
Target sequence (Q00G26 whole entry, looked up): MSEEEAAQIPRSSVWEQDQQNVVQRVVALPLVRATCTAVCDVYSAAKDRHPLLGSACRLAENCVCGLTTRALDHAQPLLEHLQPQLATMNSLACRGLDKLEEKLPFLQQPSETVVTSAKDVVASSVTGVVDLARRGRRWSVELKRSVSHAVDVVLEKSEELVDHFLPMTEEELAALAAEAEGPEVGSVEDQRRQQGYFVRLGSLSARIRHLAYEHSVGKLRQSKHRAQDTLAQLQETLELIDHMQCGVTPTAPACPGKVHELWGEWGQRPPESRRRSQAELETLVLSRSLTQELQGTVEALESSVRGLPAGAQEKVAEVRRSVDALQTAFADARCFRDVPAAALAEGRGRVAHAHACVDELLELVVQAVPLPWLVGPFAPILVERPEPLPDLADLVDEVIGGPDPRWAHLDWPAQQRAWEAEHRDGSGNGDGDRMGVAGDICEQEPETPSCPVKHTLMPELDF
Target sequence (Q8WTS1 whole entry, looked up): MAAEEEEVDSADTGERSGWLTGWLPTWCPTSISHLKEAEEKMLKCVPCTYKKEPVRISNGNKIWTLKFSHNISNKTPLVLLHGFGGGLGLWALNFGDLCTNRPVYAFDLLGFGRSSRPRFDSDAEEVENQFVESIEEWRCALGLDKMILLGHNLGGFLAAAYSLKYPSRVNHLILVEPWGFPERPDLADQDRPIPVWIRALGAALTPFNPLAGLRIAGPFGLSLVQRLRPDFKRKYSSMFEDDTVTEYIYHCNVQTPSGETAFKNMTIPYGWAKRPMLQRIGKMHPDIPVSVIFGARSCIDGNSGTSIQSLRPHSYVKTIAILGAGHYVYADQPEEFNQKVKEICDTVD
PRMT1 FP inh – PRMT1 methyltransferase inhibitors, primary screen, biochemical, fluorescence polarization | AID 652257, 2013 | hit rate 1.3% among 370,000 | inhibition, % at 2.79 µM | recombinant PRMT1, activity-based probe fluorescence polarization | Protein arginine N-methyltransferase 1 (Homo sapiens), Q99873;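 active = inhibition above about 21% made by adding two undisclosed values, limit read from the data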
UHRF1 MBD2 ctr – UHRF1 methylated DNA binding inhibitors, primary screen, counter-screen for MBD2 inhibitor project, biochemical, TR-FRET, human UHRF1, single concentration. E3 ubiquitin-protein ligase UHRF1 (Homo sapiens), Q96T88. UHRF1 binding to methylated oligo. inhibition, % at 4.4 µM. hit rate 0.75% among 370,000. AID 687016, 2013; in the data active = inhibition above about 21%;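 also: UHRF1 SRA domain binding a hemimethylated CpG hairpin DNA probe; 0% = median of test compound wells and 100% = reference inhibitor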
rCAG RNA binder – binders of r(CAG) RNA repeats, primary screen, biochemical, fluorescence; hit rate 1.3% among 370,000; inhibition, % at 3 µM; r(CAG) RNA repeat, TO-PRO-1 dye displacement fluorescence; AID 651821, 2012;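 active = inhibition above the plate cutoff, the mean of all test compounds on that plate plus 3 SD, cut at about 35% in these data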;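 also: 0% = DMSO alone and 100% = 100 µM mitoxantrone as full dye displacement; higher means more dye released from RNA so lower well fluorescence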
LEDGF integ inh – blockers of LEDGF/p75-dependent integrase strand transfer – biochemical, TR-FRET, high throughput, primary screen. inhibition, % at 3.7 µM. TR-FRET IN-LEDGF/p75 DNA integration, Eu/Cy5. HIV-1 integrase (with human LEDGF/p75). hit rate 0.64% among 370,000;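 active = inhibition above the screen-wide mean plus 3 SD, cut at about 13% in these data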;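 also: signal is the Cy5 over europium emission ratio at 671 and 618 nm; 0% = plate median of compound wells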
MBD2 inh – inhibitors of MBD2 binding to methylated DNA, primary screen, biochemical, TR-FRET, DNA-binding domain, human; MBD2 binding to methylated oligonucleotide; inhibition, % at 4.4 µM; hit rate 0.31% among 370,000; in the data active = inhibition above about 13%
ABHD5 PLIN5 conf – ABHD5-PLIN5 interaction inhibitors, confirmation, biochemical, luminescence; AID 651612, 2012; hit rate 67% among 2,200; shares compounds with ABHD5-PLIN5 inh; inhibition, % at 4 µM; in the data active = inhibition above about 23%;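 also: 0% = DMSO vehicle wells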
HNF4 counter – HNF4 dimerization inhibitors, counter-screen for ABHD5-PLIN5 interaction inhibitor project, biochemical, split-luciferase complementation, luminescence; inhibition, % at 4 µM; hit rate 77% among 2,200; shares compounds with ABHD5-PLIN5 inh; AID 651674, 2012;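 active = mean inhibition across replicate wells exceeding the computed hit threshold, cut at about 13% in these data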;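 also: light from luciferase halves that rejoin when HNF4 fusion proteins dimerize; 0% = DMSO only wells and the 100% control is not given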
rCAG binder conf – small molecules binding CAG repeat RNA – biochemical, fluorescence, confirmation. hit rate 70% among 4,300. r(CAG) RNA repeat, TO-PRO-1 dye displacement fluorescence. inhibition, % at 3 µM. shares compounds with rCAG RNA binder;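 active = inhibition above a per-plate cutoff, the mean inhibition of sample wells plus 3 SD, cut at about 35% in these data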;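 also: loss of TO-PRO-1 fluorescence as compound displaces dye from 1x1 AA loop RNA; 0% = DMSO only wells and 100% = 100 µM mitoxantrone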
dCAG dye counter – displacement of TO-PRO-1 from CAG DNA duplex, counter-screen for rCAG RNA repeat binder project, biochemical, fluorescence, TO-PRO-1 dye, d(CAG) DNA oligo. hit rate 94% among 4,300. inhibition, % at 3 µM. shares compounds with rCAG RNA binder. d(CAG) DNA oligo TO-PRO-1 dye displacement. AID 652068, 2013;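 active = inhibition above its plate's cutoff, the mean test-well inhibition plus 3 SD, cut at about 4.8% in these data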;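 also: 0% = DNA dye mix with DMSO and 100% = 100 µM mitoxantrone; hits displace the dye from DNA and so lower well fluorescence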
PRMT1 confirm – PRMT1 methyltransferase inhibitors, confirmation, biochemical, fluorescence polarization, triplicate; shares compounds with PRMT1 FP inh; recombinant His-PRMT1, activity-based probe fluorescence polarization; inhibition, % at 2.79 µM; hit rate 42% among 3,300; AID 687036, 2013;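 active = mean inhibition across replicates above the hit cutoff derived for the earlier primary screen, cut at about 22% in these data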
UHRF1 ctr MBD2 – UHRF1 methylated DNA binding inhibitors, counter-screen for MBD2 inhibitor project, biochemical, TR-FRET, human UHRF1; AID 720530, 2013; shares compounds with MBD2 inh; inhibition, % at 4.4 µM; UHRF1 binding to methylated oligonucleotide; hit rate 25% among 1,000; in the data active = inhibition above about 21%;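 also: UHRF1 SRA domain binding a labeled hemimethylated CpG hairpin DNA; 0% = vehicle only and 100% = reference inhibitor with vehicle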
MBD2 DBD conf – inhibitors of MBD2 binding to methylated DNA, confirmation, biochemical, TR-FRET, DNA-binding domain, human; shares compounds with MBD2 inh; TR-FRET MBD2-DBD binding to methylated oligonucleotide; inhibition, % at 4.4 µM; hit rate 26% among 1,000; AID 720531, 2013
IN multimer up – HIV-1 IN multimer formation enhancers, counter-screen for LEDGF/p75 integration inhibitor project, biochemical, TR-FRET; shares compounds with LEDGF integ inh; TR-FRET HIV-1 integrase multimerization; activation, % at 7.7 µM; hit rate 17% among 2,000; AID 1053131, 2014; in the data active = activation above about 8.9%
TRFRET interf – TR-FRET optical interference artefacts, confirmation, artefact control for LEDGF/p75-dependent integration inhibitor project, biochemical, HIV-1 IN multimerization; shares compounds with LEDGF integ inh; TR-FRET optical interference counterscreen; 2,000 tested, under 10 active; inhibition, % at 7.7 µM;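 active = inhibition above the mean over all tested compounds plus 3 SD, which no compound reached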;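 also: 0% = integrase with antibodies and DMSO and 100% = antibodies without integrase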
IN-LEDGF confirm – inhibitors of HIV-1 IN-LEDGF/p75 DNA integration, confirmation, biochemical, TR-FRET. inhibition, % at 3.7 µM. shares compounds with LEDGF integ inh. TR-FRET LEDGF/p75-dependent HIV-1 integration. hit rate 36% among 2,000
The depositor's hits bear a star; / = no result given. Rule as the data show it, unless noted: active = inhibition above about 14%; inactive = the rest.

SMILES	ABHD5-PLIN5 inh	PRMT1 FP inh	UHRF1 MBD2 ctr	rCAG RNA binder	LEDGF integ inh	MBD2 inh	ABHD5 PLIN5 conf	HNF4 counter	PRMT1 confirm	IN multimer up	TRFRET interf	IN-LEDGF confirm	others
CC1=CC(=O)C=CC1=Nc1ccc(N(C)C)cc1	86*	67*	1	13	27*	-8	98*	113*	41*	5	-19	2
O=C1S/C(=C\C=C\c2ccco2)C(=O)N1c1ccccc1	37*	40*	25*	41*	40*	13*	28*	36*	9	1	-4	23*	rCAG binder conf=18;dCAG dye counter=12*;UHRF1 ctr MBD2=7;MBD2 DBD conf=2
O=C1C(=Cc2ccco2)CCC1=Cc1ccco1	37*	53*	100*	66*	91*	103*	59*	89*	50*	14*	-73	93*	rCAG binder conf=78*;dCAG dye counter=44*;UHRF1 ctr MBD2=96*;MBD2 DBD conf=53*
CC(C)(C)C(=O)N1CCC[C@]2(CC[C@H](CCC#N)O2)C1	/	0	0	2	-1	1	/	/	/	/	/	/
CCOC1=CC2=C(C(=O)C(Cl)=CC2=O)[C@@H]2CN(S(=O)(=O)c3ccc(C)cc3)[C@@H](c3ccccc3)[C@H]12	53*	50*	-3	73*	19*	1	103*	58*	91*	7	-33	26*	rCAG binder conf=57*;dCAG dye counter=21*
CC1(C)CC(=O)C2=C(C1)OC1=C(C(=O)CC(C)(C)C1)C2c1ccc(O)cc1O	87*	78*	-3	-106	17*	-5	102*	108*	/	8	-40	-1
C/C=C/C=C/C(=O)[C@@H]1[C@@H]([C@]2(C)OC(=O)C(C)=C2O)[C@H]2/C(=C(O)/C=C/C=C/C)C(=O)[C@]1(C)C(=O)C2(C)O (some centres not stated)	35*	12	48*	30	45*	13	44*	25*	/	5	-23	78*
CNC(C#Cc1ccccc1)c1ccccc1C(F)(F)F (configuration not stated)	/	-1	0	/	-1	11	/	/	/	/	/	/
O=c1cc(-c2ccccc2)nc2cc(-c3ccc(Br)cc3)[nH]n12	4	0	-3	10	-6	1	/	/	/	/	/	/
O=C(CCN1C(=O)/C(=C\c2ccccc2)SC1=S)NCCCN1CCOCC1	-8	12	-3	1	3	-2	/	/	/	/	/	/
CNC(=O)c1ccc(NC(=O)CN2c3cccc4cccc(c34)S2(=O)=O)cc1	8	-1	-8	4	2	-1	/	/	/	/	/	/
O=C(CCl)N1N=C(c2ccco2)CC1c1ccco1 (configuration not stated)	38*	38*	33*	15	49*	6	25*	22*	/	2	-9	11
O=C(O)c1ccc(N/N=C/C2=C(N3CCOCC3)C(=C\c3ccccc3)/CC2)cc1	25*	33*	51*	72*	54*	19*	17	42*	16	2	-8	17*	rCAG binder conf=75*;dCAG dye counter=36*;UHRF1 ctr MBD2=2;MBD2 DBD conf=6
CC(=O)Nc1ccc2[nH]c3ccccc3c2c1	1	-2	1	2	-8	-5	/	/	/	/	/	/
CN(C)c1ccc(C(=O)C=Cc2ccc([N+](=O)[O-])cc2)cc1	3	3	1	-1	-6	4	/	/	/	/	/	/
O=C(NCc1ccco1)c1cccnc1Cl	3	-2	2	-1	-2	2	/	/	/	/	/	/
COc1ccc2ccccc2c1C=NNC(=O)CN1CCN(Cc2ccccc2)CC1	/	4	-2	0	1	-1	/	/	/	/	/	/
O=C(N/N=C/C=C/c1ccco1)C(O)c1ccccc1 (configuration not stated)	35*	19	13	22	26*	3	47*	60*	/	7	-26	26*
